# A selection: hits, their analogues and other compounds. The true share with any hit is near 2%.
# B2AR ag: agonists of human beta-2 adrenergic receptor inducing internalization; Am2.2-beta2AR cells, FAP receptor internalization, flow cytometry; response, % (test concentration not listed); hit rate 0.43% among 340,000; AID 504454;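 active = response above a set limit, near 3 SD of response in nonfluorescent compounds, cut at about 42% in these data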
# TLR4-MyD88 BLA: inhibitors of human TLR4-MyD88 binding | O00206+Q99836 | HeLa CL3-4 TLR4/MyD88 BLA complementation, FRET ratio | inhibition, % at 8.4 µM | hit rate 0.18% among 200,000; in the data active = inhibition above about 25%;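 note: 0% = vehicle and 100% = reference inhibitor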
# Granule exo inh: blocks lytic granule exocytosis; TALL-104 LAMP-1 surface exposure, flow cytometry; cells stimulated with thapsigargin and PMA; inhibition, % at 10 µM; hit rate 0.66% among 360,000;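 active = inhibition above about 55%, limit read from the data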
# TLR9-MyD88 inh: inhibitors of human TLR9-MyD88 binding | Q9NR96+Q99836 | CHO BLA complementation TLR9-MyD88, CCF4 FRET ratio | hit rate 0.21% among 340,000 | AID 504734 | inhibition, % at 4.98 µM;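 active = inhibition above the mean over all tested compounds plus 3 SD, cut at about 21% in these data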;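 note: 0% = DMSO only wells and 100% = clavulanate BLA inhibitor control wells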
# NOD2-RIPK2 inh: inhibitors of human NOD2-RIPK2 interaction | O43353 | inhibition, % at 4.98 µM | hit rate 0.38% among 360,000 | CHO BLA complementation NOD2-RIPK2, CCF4 ratio | AID 624267; in the data active = inhibition above about 21%;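 note: 0% = vehicle only and 100% = reference blocker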
# ABHD5-PLIN5 inh: blocks binding of human ABHD5 to perilipin-5; Q00G26+Q8WTS1; inhibition, % at 4 µM; hit rate 0.78% among 360,000; Split G. princeps luciferase complementation, luminescence, 4 h;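 active = inhibition above the mean inhibition across every tested compound plus 3 SD, cut at about 22% in these data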;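 note: 0% = DMSO only wells and the 100% control is not disclosed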
# TLR4-MyD88 conf: TLR4-MyD88 interaction inhibition confirmed | shares compounds with TLR4-MyD88 BLA | HeLa CL3-4 BLA complementation, CCF4 FRET ratio | inhibition, % at 8.4 µM | hit rate 50% among 350;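 active = mean inhibition across three repeat runs above about 25% carried over from the earlier screen, limit read from the data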;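 note: plate controls were DMSO only for no effect and clavulanic acid blocking BLA at full dose for full effect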
# BLA inh HeLa: beta-lactamase inhibition flagged in TLR4-MyD88 counter-screen | shares compounds with TLR4-MyD88 BLA | HeLa BLA reporter, CCF4 FRET ratio | inhibition, % at 8.4 µM | hit rate 63% among 350 | AID 1237;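 active = mean inhibition over three repeats above about 26% taken from the earlier screen, limit read from the data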;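 note: HeLa cells stably expressing beta-lactamase reporter as counterscreen for TLR4-MyD88 inhibitors; 0% = DMSO and 100% = clavulanic acid full inhibition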
# TLR9-MyD88 conf: confirmation of human TLR9-MyD88 binding inhibitors; shares compounds with TLR9-MyD88 inh; CHO TLR9/MyD88 BLA complementation, CCF4 FRET ratio; inhibition, % at 4.98 µM; hit rate 51% among 680;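 active = mean inhibition across three repeats above about 21% taken from the earlier screen, limit read from the data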;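 note: blue over green emission ratio reports constitutive TLR9 MyD88 association via BLA complementation; 0% = DMSO vehicle wells and 100% = clavulanate BLA inhibitor wells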
# Target sequence (Q9NR96 whole entry, looked up): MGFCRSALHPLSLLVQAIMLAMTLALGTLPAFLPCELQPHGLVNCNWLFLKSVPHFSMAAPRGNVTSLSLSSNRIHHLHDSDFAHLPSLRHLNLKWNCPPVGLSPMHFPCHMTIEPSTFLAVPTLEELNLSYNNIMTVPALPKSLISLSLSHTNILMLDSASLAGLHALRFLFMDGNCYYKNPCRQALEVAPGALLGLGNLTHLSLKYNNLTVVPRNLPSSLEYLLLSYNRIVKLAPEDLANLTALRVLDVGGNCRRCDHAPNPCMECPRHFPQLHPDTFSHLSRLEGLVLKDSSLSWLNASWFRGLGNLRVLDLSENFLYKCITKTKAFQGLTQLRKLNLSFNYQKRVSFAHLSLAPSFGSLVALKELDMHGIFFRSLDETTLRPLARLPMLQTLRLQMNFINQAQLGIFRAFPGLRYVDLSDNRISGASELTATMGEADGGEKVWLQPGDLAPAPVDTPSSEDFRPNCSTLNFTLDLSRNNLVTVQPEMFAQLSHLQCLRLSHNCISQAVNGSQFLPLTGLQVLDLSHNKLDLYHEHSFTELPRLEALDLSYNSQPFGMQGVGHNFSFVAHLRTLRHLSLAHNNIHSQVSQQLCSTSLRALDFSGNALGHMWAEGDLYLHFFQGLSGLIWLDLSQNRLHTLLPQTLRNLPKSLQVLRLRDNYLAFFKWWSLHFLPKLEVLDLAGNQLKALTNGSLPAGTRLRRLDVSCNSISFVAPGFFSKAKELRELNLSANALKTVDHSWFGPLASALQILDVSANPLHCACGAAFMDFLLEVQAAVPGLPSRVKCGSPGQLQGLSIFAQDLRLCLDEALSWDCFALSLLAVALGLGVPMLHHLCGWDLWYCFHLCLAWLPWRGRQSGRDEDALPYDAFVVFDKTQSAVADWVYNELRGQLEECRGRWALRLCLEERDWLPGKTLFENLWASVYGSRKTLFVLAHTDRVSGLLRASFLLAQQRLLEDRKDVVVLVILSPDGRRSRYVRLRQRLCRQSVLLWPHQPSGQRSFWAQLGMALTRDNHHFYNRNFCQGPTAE
# BLA counter-1: beta-lactamase reporter inhibition, counter-screen artifact. shares compounds with TLR9-MyD88 inh. CHO-BLA cells, CCF4 FRET ratio, BLA reporter. inhibition, % at 4.98 µM. hit rate 7% among 680. AID 540251;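 active = mean inhibition above a 50% cutoff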;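 note: counterscreen of TLR9-MyD88 hits on CMV-driven BLA in CHO-K1 cells; 0% = DMSO alone and 100% = clavulanate blocking BLA; higher means less blue over green ratio so more BLA blockade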
# TLR9 CHO cytotox: CHO cell toxicity counter-screen for TLR9-MyD88 inhibitors | inhibition, % at 4.98 µM | AID 588336 | hit rate 39% among 680 | shares compounds with TLR9-MyD88 inh | TLR9-MyD88 CHO cells cytotoxicity, luminescence; in the data active = inhibition above about 11%
# NOD2-RIPK2 conf: NOD2-RIPK2 interaction inhibition confirmed; shares compounds with NOD2-RIPK2 inh; CHO cells, NOD2-RIPK2 BLA complementation, CCF4 FRET; inhibition, % at 4.98 µM; hit rate 70% among 1,200;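 active = mean inhibition across replicates above a set limit taken from the earlier primary screen, cut at about 21% in these data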;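 note: 0% = DMSO-only wells and the high end = clavulanate BLA-blocked wells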
# BLA counter-2: hits BLA reporter in NOD2-RIPK2 inhibitor counterscreen | shares compounds with NOD2-RIPK2 inh | CHO BLA reporter, CCF4 FRET ratio | inhibition, % at 4.98 µM | hit rate 57% among 1,200 | AID 624371;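 active = mean inhibition above the low-control mean inhibition plus three low-control SD, cut at about 11% in these data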;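 note: 0% = DMSO only wells and 100% = clavulanate high control wells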
# The depositor's hits bear a star; ? = inconclusive; · = not tested or not shown.
SMILES,B2AR ag,TLR4-MyD88 BLA,Granule exo inh,TLR9-MyD88 inh,NOD2-RIPK2 inh,ABHD5-PLIN5 inh,TLR4-MyD88 conf,BLA inh HeLa,TLR9-MyD88 conf,BLA counter-1,TLR9 CHO cytotox,NOD2-RIPK2 conf,BLA counter-2
O=C(Nc1ccc(F)cc1)C(c1cccc(F)c1)N1CCN(Cc2c(F)cccc2Cl)CC1 (configuration not stated),·,·,-11.0,·,-2.3,-13.9,·,·,·,·,·,·,·
CCCCNC(=O)COC(=O)c1c2c(nc3ccccc13)/C(=C/c1cccs1)CC2,10.8,55.7*,0.7,48.0*,52.3*,4.6,49.7*,83.1*,43.5*,46.1,6.0,66.5*,77.0*
CN(c1ccc(F)cc1)S(=O)(=O)c1ccc(Cl)c(C(=O)NCC2(N3CCOCC3)CCCCC2)c1,-4.0,·,12.0,-2.0,-10.8,-5.6,·,·,·,·,·,·,·
Clc1ccc(-c2nc3cnccn3c2NC2CCCC2)cc1,5.2,32.1*,9.6,23.9*,25.3*,-7.7,10.0,21.7,14.7,15.5,-1.2,34.2*,34.3*
Cc1ccc2nc(/C(C#N)=C\c3ccc([N+](=O)[O-])o3)[nH]c2c1,-363.8,83.5*,62.1*,23.9*,26.7*,-10.3,83.1*,95.8*,56.6*,69.7*,75.3*,85.5*,69.8*
Cc1cccc(S(=O)(=O)N2C[C@@H](O)COC[C@@H]3O[C@H](CC(=O)NCCCN4CCOCC4)CC[C@H]32)c1,·,·,-9.4,·,-2.5,0.2,·,·,·,·,·,·,·
C/C(=N\Nc1ccc([N+](=O)[O-])cc1)c1ccc(O)cc1,-214.8,38.4*,0.5,·,29.4*,9.8,20.3,44.1*,·,·,·,42.4*,47.8*
O=S(=O)(c1ccc(NC(=S)N/N=C/c2c3ccccc3cc3ccccc23)cc1)N1CCOCC1,1.2,38.5*,2.1,3.7,22.2*,-10.8,18.7,42.5*,·,·,·,49.5*,53.2*
O=C(OCC(=O)N1CCN(c2ccccc2)CC1)c1cc(Br)ccc1Cl,-9.2,·,-4.6,-0.8,-20.2,2.0,·,·,·,·,·,·,·
N#Cc1ccc(/C=C\c2nccc3c2[nH]c2ccccc23)cc1,28.1,32.9*,72.2*,20.9*,26.2*,2.2,17.8,53.7*,17.9,35.7,13.0*,37.0*,56.0*
Cc1cc(Cl)n2c(nc3cc(F)c(F)cc32)c1C#N,112.8*,75.4*,10.4,70.9*,63.3*,6.0,71.7*,86.3*,66.3*,54.2*,100.9*,89.5*,82.2*
CC(C)CNC(=O)C1C(=O)Nc2ccccc2C(=O)N1C1CCCCC1 (configuration not stated),·,·,2.2,·,4.5,-5.7,·,·,·,·,·,·,·
C[C@H](CO)N1C[C@H](C)[C@@H](CN(C)C)Oc2c(NS(=O)(=O)c3cn(C)cn3)cccc2C1=O,2.2,·,1.2,-7.9,-24.3,-4.2,·,·,·,·,·,·,·
Cc1cc2nc(-c3ccc(Cl)cc3)c(Cc3ccsc3)n2c(C)c1Br,·,·,4.8,·,-9.2,-9.8,·,·,·,·,·,·,·
CCN(CC)c1ccc(/C=C/C(=O)c2ccc(Br)cc2)cc1,·,54.6*,14.0,34.5*,58.8*,-4.3,52.5*,73.5*,39.2*,46.6,-5.5,77.6*,79.0*
COc1cccc(Oc2nnnn2-c2ccccc2)c1,-1.1,10.1,-4.7,-5.2,-125.0,-0.8,·,·,·,·,·,·,·
N#C/C(=C\c1cn(Cc2ccc(F)cc2)c2ccccc12)C(=O)NCc1ccco1,-4.4,62.6*,1.0,78.5*,30.7*,5.8,72.9*,100.4*,·,·,·,82.0*,85.2*
CN1CCCc2cc3c(C(F)(F)F)cc(=O)oc3nc21,-3.0,39.4*,3.0,46.6*,34.7*,6.7,36.5*,65.9*,37.7*,45.2,6.9,69.1*,72.7*
CNC(=O)NC(=O)C(C)OC(=O)c1c2c(nc3ccccc13)/C(=C/c1cccs1)CC2 (configuration not stated),5.4,50.7*,31.9,51.0*,55.5*,5.3,54.8*,84.8*,50.5*,63.5*,10.9*,72.0*,80.6*
O=C(Nc1cccc(C(F)(F)F)c1)c1csc([C@@H]2O[C@H](CO)[C@@H](O)[C@H]2O)n1,·,·,-1.0,·,-10.3,5.2,·,·,·,·,·,·,·
COc1ccc(-c2csc(/C(C#N)=C\c3ccc(OC)c([N+](=O)[O-])c3)n2)cc1,2.6,-13.8,3.1,6.8,6.1,1.9,·,·,·,·,·,·,·
Cc1nn(C)c(C)c1N1C(=O)c2cccc3c(N)ccc(c23)C1=O,-23.4,29.4*,-2.9,29.0*,34.0*,-2.4,20.1,44.1*,15.2,19.2,2.8,43.9*,44.0*
COc1cc2c3nnc(-c4ccc(F)cc4)c-3cn(Cc3ccc(C)cc3)c2cc1OC,-309.5,47.7*,20.8,26.6*,50.6*,-0.4,25.7*,81.2*,58.7*,61.1*,8.2,84.2*,85.7*
CCCC(=O)N1CCC(Cc2ccccc2)CC1,0.3,·,?,-1.7,-4.8,5.0,·,·,·,·,·,·,·
O=C1c2cccc3c([N+](=O)[O-])ccc(c23)C(=O)N1c1ccccn1,-114.1,91.5*,29.0,81.4*,89.8*,5.6,90.7*,114.5*,64.9*,85.3*,99.0*,92.7*,86.7*
Cc1ccc(-c2cc(-c3ccccc3)c3c(N)c(S(C)(=O)=O)sc3n2)cc1,2.4,28.0*,-0.3,45.9*,35.3*,6.2,30.6*,50.4*,·,·,·,62.0*,70.8*
Cc1nn(C)c(C)c1N1C(=O)c2cccc3c(Br)ccc(c23)C1=O,11.9,65.7*,0.0,48.3*,56.0*,0.4,52.4*,92.1*,28.6*,32.7,5.8,51.3*,42.3*

# Screens (PubChem)
